Experimental data reported in publication PMC7862700, “An all-to-all approach to the identification of sequence-specific readers for epigenetic DNA modifications on cytosine”.

What was measured:
Assay in all cases: DAPPL (digital affinity profiling via proximity ligation, sequencing); 10 mM Tris-HCl pH 7.5, 50 mM NaCl, 1 mM DTT, 4% glycerol, room temperature, 30 min; GST-TFs on glutathione beads, 16-mer random dsDNA library, 0.1% formaldehyde crosslink after washing; high values mean tight binding
[1] = biological target: T1, FLI1 (Homo sapiens, UniProt Q01543 1-452); conditions: protein: recombinant; tags: N-terminal GST; dsDNA, one strand shown
T1 sequence: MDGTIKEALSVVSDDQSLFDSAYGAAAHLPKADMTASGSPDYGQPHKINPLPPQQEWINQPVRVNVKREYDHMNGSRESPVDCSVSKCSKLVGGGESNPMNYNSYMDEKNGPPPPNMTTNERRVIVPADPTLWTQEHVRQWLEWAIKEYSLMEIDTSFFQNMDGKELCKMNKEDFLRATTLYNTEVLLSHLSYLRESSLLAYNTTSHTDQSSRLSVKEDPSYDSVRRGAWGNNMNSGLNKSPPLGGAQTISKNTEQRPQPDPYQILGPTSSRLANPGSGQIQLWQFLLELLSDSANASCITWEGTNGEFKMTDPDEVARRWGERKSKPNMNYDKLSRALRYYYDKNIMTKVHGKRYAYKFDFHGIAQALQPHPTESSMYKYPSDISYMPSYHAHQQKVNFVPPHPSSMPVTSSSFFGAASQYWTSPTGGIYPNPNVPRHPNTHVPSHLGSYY
How it was run: (§1)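 After expression in yeast as GST fusions, human transcription factors were bound to glutathione beads, DNA-barcoded and mixed with a tag-only sample. The pools were incubated with 200 nmole of a 16-mer random double-stranded DNA library in Tris/NaCl/DTT/glycerol buffer (30 min, room temperature), washed and crosslinked with 0.1% formaldehyde. Proximity ligation with BsaI/T4 ligase ran for 1 h at 37 °C, before PCR amplification and sequencing on an Illumina NextSeq500. Binding signal is a hexamer's read frequency for a factor divided by its frequency for the tag-only sample.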

[2] = biological target: T2, ELK1 (Homo sapiens, UniProt P19419 1-428); conditions: protein: recombinant; tags: N-terminal GST; dsDNA, one strand shown
T2 sequence: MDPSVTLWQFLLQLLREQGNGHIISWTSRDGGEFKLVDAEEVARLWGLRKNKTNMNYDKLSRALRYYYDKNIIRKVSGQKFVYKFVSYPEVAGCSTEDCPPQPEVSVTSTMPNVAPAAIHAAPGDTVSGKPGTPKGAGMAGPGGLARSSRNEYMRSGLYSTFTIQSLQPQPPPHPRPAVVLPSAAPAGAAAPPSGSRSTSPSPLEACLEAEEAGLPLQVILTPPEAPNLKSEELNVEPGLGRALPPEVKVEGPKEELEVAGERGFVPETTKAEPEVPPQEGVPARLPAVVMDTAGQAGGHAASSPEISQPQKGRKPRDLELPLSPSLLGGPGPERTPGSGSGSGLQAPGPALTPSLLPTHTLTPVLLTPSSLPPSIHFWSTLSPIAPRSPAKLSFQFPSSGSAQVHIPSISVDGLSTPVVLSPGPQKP
How it was run: as §1

[3] = biological target: T3, GABPA (Homo sapiens, UniProt Q06546 1-454); conditions: protein: recombinant; tags: N-terminal GST; dsDNA, one strand shown
T3 sequence: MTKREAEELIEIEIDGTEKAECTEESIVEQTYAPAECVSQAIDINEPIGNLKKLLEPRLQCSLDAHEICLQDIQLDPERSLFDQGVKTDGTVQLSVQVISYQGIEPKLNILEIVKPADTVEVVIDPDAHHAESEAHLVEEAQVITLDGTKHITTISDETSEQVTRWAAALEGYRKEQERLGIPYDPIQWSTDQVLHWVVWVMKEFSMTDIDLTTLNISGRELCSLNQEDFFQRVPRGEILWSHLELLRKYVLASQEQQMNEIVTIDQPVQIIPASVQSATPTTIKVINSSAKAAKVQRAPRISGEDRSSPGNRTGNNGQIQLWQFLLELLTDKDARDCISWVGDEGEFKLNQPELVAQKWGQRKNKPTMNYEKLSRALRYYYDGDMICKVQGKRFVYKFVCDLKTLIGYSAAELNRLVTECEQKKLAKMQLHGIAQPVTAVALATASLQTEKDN
How it was run: as §1

[4] = biological target: T4, ERG (Homo sapiens, UniProt P11308 1-479); conditions: protein: recombinant; tags: N-terminal GST; dsDNA, one strand shown
T4 sequence: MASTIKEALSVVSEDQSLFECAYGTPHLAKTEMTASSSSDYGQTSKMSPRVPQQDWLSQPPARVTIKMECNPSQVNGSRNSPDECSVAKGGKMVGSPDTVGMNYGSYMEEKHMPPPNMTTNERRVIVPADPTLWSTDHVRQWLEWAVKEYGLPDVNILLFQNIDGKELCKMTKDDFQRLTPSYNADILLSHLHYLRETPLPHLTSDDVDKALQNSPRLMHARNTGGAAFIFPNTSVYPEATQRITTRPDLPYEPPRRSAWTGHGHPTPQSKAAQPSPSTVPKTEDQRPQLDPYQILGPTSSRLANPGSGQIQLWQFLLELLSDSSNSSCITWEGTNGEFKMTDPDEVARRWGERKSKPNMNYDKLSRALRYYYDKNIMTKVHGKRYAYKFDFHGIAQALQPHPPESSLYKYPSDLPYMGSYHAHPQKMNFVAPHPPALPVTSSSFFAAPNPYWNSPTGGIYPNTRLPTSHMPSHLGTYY
How it was run: as §1

[5] = biological target: ELF1 (Homo sapiens, UniProt P32519 1-619); conditions: protein: recombinant; tags: N-terminal GST; dsDNA, one strand shown
How it was run: as §1

[6] = biological target: T5, EHF (Homo sapiens, UniProt Q9NZC4 1-300); conditions: protein: recombinant; tags: N-terminal GST; dsDNA, one strand shown
T5 sequence: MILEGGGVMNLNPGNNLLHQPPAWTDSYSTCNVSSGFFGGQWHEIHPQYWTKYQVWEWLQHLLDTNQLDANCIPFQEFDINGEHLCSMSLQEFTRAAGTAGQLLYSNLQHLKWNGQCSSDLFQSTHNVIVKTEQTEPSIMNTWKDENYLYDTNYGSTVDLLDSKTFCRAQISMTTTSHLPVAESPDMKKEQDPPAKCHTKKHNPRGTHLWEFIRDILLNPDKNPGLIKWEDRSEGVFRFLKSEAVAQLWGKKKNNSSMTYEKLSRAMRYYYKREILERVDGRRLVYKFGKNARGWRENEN
How it was run: as §1

[7] = biological target: SPI1 (Homo sapiens, UniProt P17947 1-270); conditions: protein: recombinant; tags: N-terminal GST; dsDNA, one strand shown
How it was run: as §1

[8] = biological target: SPIB (Homo sapiens, UniProt Q01892 1-262); conditions: protein: recombinant; tags: N-terminal GST; dsDNA, one strand shown
How it was run: as §1

[9] = biological target: T6, ELK3 (Homo sapiens, UniProt P41970 1-407); conditions: protein: recombinant; tags: N-terminal GST; dsDNA, one strand shown
T6 sequence: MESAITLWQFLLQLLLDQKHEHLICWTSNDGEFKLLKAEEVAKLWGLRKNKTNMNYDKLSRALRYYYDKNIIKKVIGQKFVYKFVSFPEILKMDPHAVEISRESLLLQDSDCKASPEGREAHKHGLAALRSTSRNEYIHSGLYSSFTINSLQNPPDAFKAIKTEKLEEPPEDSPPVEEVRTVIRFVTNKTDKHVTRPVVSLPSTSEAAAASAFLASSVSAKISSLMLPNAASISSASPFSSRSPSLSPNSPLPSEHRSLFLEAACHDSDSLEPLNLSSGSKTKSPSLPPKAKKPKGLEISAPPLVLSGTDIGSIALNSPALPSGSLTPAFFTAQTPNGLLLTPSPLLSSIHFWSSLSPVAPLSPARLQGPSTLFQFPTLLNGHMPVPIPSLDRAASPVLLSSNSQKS
How it was run: as §1

[10] = biological target: T7, FEV (Homo sapiens, UniProt Q99581 1-238); conditions: protein: recombinant; tags: N-terminal GST; dsDNA, one strand shown
T7 sequence: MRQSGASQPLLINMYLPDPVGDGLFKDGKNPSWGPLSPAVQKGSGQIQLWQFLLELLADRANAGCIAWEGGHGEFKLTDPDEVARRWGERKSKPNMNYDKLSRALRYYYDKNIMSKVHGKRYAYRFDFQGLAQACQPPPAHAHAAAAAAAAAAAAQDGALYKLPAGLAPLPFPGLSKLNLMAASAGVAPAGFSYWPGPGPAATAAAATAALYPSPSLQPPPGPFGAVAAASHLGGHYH
How it was run: as §1

[11] = biological target: ETV5 (Homo sapiens, UniProt P41161 1-510); conditions: protein: recombinant; tags: N-terminal GST; dsDNA, one strand shown
How it was run: as §1

[12] = biological target: HSF1 (Homo sapiens, UniProt Q00613 1-529); conditions: protein: recombinant; tags: N-terminal GST; chain copies: 3; dsDNA, one strand shown
How it was run: as §1

[13] = biological target: T8, SPIC (Homo sapiens, UniProt Q8N5J4 1-248); conditions: protein: recombinant; tags: N-terminal GST; dsDNA, one strand shown
T8 sequence: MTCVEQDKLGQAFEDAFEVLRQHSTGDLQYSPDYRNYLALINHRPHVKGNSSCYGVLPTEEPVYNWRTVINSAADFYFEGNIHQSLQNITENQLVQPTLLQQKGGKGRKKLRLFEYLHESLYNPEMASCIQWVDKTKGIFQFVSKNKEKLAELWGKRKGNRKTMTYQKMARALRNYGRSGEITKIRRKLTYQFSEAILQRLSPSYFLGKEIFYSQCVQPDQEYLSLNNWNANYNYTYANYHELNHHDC
How it was run: as §1

[14] = biological target: ELF4 (Homo sapiens, UniProt Q99607 1-663); conditions: protein: recombinant; tags: N-terminal GST; dsDNA, one strand shown
How it was run: as §1

[15] = biological target: T9, ELK4 (Homo sapiens, UniProt P28324-2 1-405); conditions: protein: recombinant; tags: N-terminal GST; dsDNA, one strand shown
T9 sequence: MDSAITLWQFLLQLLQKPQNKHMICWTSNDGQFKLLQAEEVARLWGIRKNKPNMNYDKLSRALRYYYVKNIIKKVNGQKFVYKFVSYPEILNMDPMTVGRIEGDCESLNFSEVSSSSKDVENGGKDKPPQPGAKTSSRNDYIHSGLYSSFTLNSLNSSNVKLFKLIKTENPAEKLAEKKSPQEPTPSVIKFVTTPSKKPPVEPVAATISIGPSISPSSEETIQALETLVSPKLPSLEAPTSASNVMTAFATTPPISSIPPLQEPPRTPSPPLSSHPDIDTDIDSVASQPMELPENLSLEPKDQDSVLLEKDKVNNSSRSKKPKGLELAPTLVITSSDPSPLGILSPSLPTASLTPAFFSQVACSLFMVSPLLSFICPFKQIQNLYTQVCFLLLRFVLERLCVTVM
How it was run: as §1

[16] = biological target: T10, ETV2 (Homo sapiens, UniProt O00321 1-342); conditions: protein: recombinant; tags: N-terminal GST; dsDNA, one strand shown
T10 sequence: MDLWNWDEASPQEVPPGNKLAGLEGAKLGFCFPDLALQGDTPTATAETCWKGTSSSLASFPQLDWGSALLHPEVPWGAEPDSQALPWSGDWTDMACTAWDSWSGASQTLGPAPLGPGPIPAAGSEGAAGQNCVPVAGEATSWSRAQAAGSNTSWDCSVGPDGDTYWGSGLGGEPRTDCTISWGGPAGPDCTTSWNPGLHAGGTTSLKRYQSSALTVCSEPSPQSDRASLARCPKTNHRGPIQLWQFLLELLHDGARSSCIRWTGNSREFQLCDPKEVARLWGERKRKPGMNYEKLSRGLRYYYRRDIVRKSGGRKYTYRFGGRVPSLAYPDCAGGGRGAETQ
How it was run: as §1

[17] = biological target: T11, ELF3 (Homo sapiens, UniProt P78545 1-371); conditions: protein: recombinant; tags: N-terminal GST; dsDNA, one strand shown
T11 sequence: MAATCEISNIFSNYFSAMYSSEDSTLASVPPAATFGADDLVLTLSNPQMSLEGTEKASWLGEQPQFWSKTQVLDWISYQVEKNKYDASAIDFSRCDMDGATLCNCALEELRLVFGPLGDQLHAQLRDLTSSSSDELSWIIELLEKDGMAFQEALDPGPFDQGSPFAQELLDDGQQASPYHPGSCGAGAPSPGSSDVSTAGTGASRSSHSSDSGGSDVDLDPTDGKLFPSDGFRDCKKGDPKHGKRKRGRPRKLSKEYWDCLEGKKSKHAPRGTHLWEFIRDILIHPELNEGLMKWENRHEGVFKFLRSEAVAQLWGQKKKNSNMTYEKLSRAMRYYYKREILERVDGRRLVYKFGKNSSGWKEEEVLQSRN
How it was run: as §1

[18] = biological target: CRX (Homo sapiens, UniProt O43186 1-299); conditions: protein: recombinant; tags: N-terminal GST; dsDNA, one strand shown
How it was run: as §1

[19] = biological target: ETV1 (Homo sapiens, UniProt P50549 1-477); conditions: protein: recombinant; tags: N-terminal GST; dsDNA, one strand shown
How it was run: as §1

ELF1, sequence (P32519 whole entry): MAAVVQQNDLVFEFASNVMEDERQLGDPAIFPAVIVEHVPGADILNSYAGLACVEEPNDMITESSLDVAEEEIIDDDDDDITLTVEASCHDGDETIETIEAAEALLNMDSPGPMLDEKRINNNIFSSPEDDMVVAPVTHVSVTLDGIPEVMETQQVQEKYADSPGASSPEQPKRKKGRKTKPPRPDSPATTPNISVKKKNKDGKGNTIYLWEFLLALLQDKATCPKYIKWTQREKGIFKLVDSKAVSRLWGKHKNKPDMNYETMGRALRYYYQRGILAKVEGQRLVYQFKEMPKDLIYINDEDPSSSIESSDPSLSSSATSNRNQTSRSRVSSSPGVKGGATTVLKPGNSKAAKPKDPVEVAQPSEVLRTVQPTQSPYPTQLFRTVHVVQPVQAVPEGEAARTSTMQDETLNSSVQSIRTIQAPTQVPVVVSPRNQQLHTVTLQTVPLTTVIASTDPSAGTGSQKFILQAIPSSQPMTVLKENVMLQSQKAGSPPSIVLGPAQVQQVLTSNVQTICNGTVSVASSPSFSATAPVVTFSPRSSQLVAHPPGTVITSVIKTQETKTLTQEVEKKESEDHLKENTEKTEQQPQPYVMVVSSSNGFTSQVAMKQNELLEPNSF
HSF1, sequence (Q00613 whole entry): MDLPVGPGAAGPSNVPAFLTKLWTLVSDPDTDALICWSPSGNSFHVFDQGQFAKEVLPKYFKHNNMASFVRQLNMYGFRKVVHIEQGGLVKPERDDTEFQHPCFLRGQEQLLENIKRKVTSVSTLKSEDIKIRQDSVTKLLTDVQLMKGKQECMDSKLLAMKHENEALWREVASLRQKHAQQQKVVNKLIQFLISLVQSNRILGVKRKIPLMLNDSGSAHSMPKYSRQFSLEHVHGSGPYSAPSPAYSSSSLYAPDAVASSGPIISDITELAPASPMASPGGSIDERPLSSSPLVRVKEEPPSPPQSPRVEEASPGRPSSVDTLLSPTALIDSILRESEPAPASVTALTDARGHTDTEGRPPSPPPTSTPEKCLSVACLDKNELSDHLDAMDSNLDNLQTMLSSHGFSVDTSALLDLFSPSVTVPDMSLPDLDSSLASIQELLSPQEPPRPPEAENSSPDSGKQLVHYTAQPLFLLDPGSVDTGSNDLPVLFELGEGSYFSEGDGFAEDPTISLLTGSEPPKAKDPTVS
ETV1, sequence (P50549 whole entry): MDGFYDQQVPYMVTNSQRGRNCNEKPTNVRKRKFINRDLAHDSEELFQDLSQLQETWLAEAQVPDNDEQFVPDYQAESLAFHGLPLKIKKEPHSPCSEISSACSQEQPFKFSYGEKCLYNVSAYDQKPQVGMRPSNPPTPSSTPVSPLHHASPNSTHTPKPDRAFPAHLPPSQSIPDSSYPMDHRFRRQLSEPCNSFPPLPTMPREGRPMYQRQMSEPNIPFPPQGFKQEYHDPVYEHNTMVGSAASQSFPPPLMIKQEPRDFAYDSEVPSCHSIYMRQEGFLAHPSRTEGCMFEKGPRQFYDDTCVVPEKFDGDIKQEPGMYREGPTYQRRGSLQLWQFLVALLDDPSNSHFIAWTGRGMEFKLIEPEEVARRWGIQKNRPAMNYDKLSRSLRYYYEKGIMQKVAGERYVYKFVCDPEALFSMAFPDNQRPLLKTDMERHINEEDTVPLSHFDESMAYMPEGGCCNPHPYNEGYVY
CRX, sequence (O43186 whole entry): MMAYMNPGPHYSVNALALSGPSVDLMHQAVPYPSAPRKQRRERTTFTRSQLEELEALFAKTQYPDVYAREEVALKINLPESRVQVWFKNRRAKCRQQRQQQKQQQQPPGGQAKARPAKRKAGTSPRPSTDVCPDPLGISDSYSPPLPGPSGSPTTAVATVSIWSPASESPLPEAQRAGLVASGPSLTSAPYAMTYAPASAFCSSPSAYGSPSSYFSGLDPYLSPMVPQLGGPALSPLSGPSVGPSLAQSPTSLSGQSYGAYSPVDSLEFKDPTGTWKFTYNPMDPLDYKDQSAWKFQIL
ETV5, sequence (P41161 whole entry): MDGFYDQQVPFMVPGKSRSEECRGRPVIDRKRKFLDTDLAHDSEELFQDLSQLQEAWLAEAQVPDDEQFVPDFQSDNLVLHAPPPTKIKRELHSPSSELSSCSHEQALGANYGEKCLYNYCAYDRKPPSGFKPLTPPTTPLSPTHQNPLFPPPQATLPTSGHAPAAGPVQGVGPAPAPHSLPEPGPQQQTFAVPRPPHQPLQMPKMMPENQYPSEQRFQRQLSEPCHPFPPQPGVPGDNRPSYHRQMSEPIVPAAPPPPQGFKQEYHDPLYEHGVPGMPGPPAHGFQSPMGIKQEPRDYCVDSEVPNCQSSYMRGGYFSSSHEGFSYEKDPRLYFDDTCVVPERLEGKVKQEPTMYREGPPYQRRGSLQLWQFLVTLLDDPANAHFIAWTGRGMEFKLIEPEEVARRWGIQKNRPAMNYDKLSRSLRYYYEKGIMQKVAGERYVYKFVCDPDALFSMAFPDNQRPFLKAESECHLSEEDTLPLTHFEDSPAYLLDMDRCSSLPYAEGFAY
ELF4, sequence (Q99607 whole entry): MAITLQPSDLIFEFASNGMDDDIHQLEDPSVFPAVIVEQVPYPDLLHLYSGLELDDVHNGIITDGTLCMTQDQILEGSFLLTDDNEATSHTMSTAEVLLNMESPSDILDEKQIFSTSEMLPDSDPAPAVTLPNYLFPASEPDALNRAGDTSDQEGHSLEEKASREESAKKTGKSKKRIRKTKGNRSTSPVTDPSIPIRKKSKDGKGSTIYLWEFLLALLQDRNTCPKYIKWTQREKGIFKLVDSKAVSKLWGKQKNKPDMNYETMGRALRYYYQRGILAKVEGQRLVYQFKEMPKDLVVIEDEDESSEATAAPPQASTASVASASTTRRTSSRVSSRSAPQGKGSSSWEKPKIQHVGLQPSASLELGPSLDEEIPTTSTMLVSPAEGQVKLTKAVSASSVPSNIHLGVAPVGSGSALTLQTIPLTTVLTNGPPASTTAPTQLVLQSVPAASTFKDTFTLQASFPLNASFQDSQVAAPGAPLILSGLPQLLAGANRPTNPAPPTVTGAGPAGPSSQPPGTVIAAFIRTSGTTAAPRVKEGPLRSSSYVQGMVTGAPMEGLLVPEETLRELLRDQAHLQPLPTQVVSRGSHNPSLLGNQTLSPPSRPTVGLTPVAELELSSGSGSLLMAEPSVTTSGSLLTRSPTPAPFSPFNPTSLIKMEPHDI
SPIB, sequence (Q01892 whole entry): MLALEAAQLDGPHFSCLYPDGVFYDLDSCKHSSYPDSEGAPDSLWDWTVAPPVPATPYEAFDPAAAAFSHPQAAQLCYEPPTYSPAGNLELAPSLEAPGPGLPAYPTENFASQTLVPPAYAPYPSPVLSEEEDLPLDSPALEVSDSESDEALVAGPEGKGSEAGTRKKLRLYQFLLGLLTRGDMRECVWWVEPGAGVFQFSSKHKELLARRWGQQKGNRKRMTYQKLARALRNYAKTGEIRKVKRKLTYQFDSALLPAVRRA

ACTCAT
binding signal [1]: 1.47 fold enrichment (6-mer frequency, TF over GST control) | binding signal [2]: 1.34 fold enrichment (6-mer frequency, TF over GST control) | binding signal [3]: 1.36 fold enrichment (6-mer frequency, TF over GST control) | binding signal [4]: 1.16 fold enrichment (6-mer frequency, TF over GST control) | binding signal [5]: 1.33 fold enrichment (6-mer frequency, TF over GST control) | binding signal [6]: 1.25 fold enrichment (6-mer frequency, TF over GST control) | binding signal [7]: 1.23 fold enrichment (6-mer frequency, TF over GST control) | binding signal [8]: 1.35 fold enrichment (6-mer frequency, TF over GST control) | binding signal [9]: 1.34 fold enrichment (6-mer frequency, TF over GST control) | binding signal [10]: 1.32 fold enrichment (6-mer frequency, TF over GST control) | binding signal [11]: 1.32 fold enrichment (6-mer frequency, TF over GST control) | binding signal [12]: 1.13 fold enrichment (6-mer frequency, TF over GST control) | binding signal [13]: 1.26 fold enrichment (6-mer frequency, TF over GST control) | binding signal [14]: 1.35 fold enrichment (6-mer frequency, TF over GST control) | binding signal [15]: 1.32 fold enrichment (6-mer frequency, TF over GST control) | binding signal [16]: 1.42 fold enrichment (6-mer frequency, TF over GST control) | binding signal [17]: 1.13 fold enrichment (6-mer frequency, TF over GST control) | binding signal [18]: 1.19 fold enrichment (6-mer frequency, TF over GST control) | binding signal [19]: 1.35 fold enrichment (6-mer frequency, TF over GST control)
